This note sets out measurements from PubChem BioAssay (NCATS).

Test [1] can be described thus: Primary qHTS for inhibitors of nuclear receptor binding SET domain protein 2 (NSD2) in an isogenic RCH-ACV NSD2 p.E1099K mutant (9B) (AID 1645876).
A short description of test [2]: Primary qHTS for inhibitors of nuclear receptor binding SET domain protein 2 (NSD2) in an RCH-ACV wild type WT cells (2C) (AID 1645877). For orientation: In qHTS, concentration-response curves come from the screen itself.

Molecules are shown by their SMILES. Values joined by “and” are separate entries in the source; they are usually repeats but may differ in a detail not shown here. Equal entries are not always repeated. Records with an inconclusive call do not appear. Active and inactive are the calls of the source. The call rests on the fitted dose curve; in most records, active means well fitted curve in the direction sought with a large enough effect; inconclusive means small, poorly fitted or top-dose-only effect, or another doubt; inactive means no such curve, though single readings can be large; an effect the other way counts as inactive or inconclusive.
Further: nearly all actives have a fitted effect of over 70% in size.
Potency means the concentration at half of the fitted maximal effect.

Turning to `C=C(C)C(=O)OC1CC2(C)OC(=CC2=O)C(=C)CC2OC(=O)C(=C)C12` (stereo not given), the Potency in test [1] is 800 nM (active); in test [2], 253 nM (active).
The matching figures for `CC1(CO)CC2C(O)C3=C(CC(C)(O)C2C1)C(=O)OC3` (stereo not given): “inactive” and “inactive”.
The matching figures for `CN1CCN(S(=O)(=O)c2ccc(-c3cnc(N)c(C(=O)Nc4cccnc4)n3)cc2)CC1`: 317 nM (active) and 317 nM (active).
`Cc1c(F)ccc(C(=O)Nc2cc([N+](=O)[O-])ccc2N2CCN(C)CC2)c1Cl`: the Potency entry in test [1] and in test [2] was “inactive” each time.
Regarding `CS(=O)(=O)Nc1cc2occ(NC=O)c(=O)c2cc1Oc1ccccc1`, the Potency result in test [1] and in test [2] was “inactive” each time.
With `CC(C)=CCC[C@](C)(O[C@@H]1O[C@H](CO[C@@H]2OC[C@@H](O)[C@H](O)[C@H]2O)[C@@H](O)[C@H](O)[C@H]1O)[C@H]1CC[C@]2(C)[C@@H]1[C@H](O)C[C@@H]1[C@@]3(C)CC[C@H](O[C@@H]4O[C@H](CO)[C@@H](O)[C@H](O)[C@H]4O)C(C)(C)[C@@H]3CC[C@]12C`, the Potency result in test [1] and in test [2] was “inactive” in each case.
For `C=C1C(=O)O[C@@H]2/C=C(\C)CC/C=C(/C=O)[C@H](OC)[C@@H](OC(=O)C(C)C)[C@@H]12`, the Potency in test [1] was 8010 nM (active); in test [2], 3190 nM (active).
For the molecule `Cc1cn(CCN2CCN(c3ccccc3-c3cc(C#N)cc(C(=O)NCCCN4CCCC4)c3)CC2)c2ccccc12`, the Potency in test [1] is 6.49 µM (active) and 6.61 µM (active); in test [2] it was 5.78 µM (active) and 6.61 µM (active).
With `C=C1CC[C@H]2C(=C)CC[C@H]3C(=C)C(=O)O[C@@H]3[C@@H]12`, the Potency in test [1] was 16300 nM (active); in test [2], 10300 nM (active).
The matching figures for `COC1C=C(C)C(O)(CO)C2(C)CCCC(C)(C)C12` (stereo not given): “inactive” and “inactive”.
